This note sets out measurements from ChEMBL document CHEMBL4513216, “Probing the Open Global Health Chemical Diversity Library for Multistage-Active Starting Points for Next-Generation Antimalarials” (ACS Infect Dis, 2020).

The campaign covered roughly 69,000 compounds. About 8,600 (12%) showed an effect of 50% or more. The list comes from a sample in which strong results are over-represented; it also holds similar structures and randomly drawn compounds.

In the assay the test system is Plasmodium berghei. Nature of the assay: Screen against P. berghei liver stage (PbLuc), transformed with Luciferase, at 10uM. The class given is functional, HepG2. Conditions: tested at 10 uM.
For `CCCc1noc(CN2CCC(NC(=O)c3ccc(C)s3)CC2)n1`, the INHIBITION worked out at 25%.
With `Cc1cnc2[nH]c(C(F)(F)F)c(CN3CCCC(CO)C3)c2c1` (configuration not stated), the INHIBITION came out at 50.8%.
Next, `Cc1nc(C)n(CC2CCCN(CC(=O)Nc3nncs3)C2)n1` (configuration not stated): 12.4%; `CN(C)c1ccc(C(=O)NCc2ccc(N3CCOCC3)cc2)cn1`: 12%; `CC(C)CN1CC2(CCN(C(=O)c3cnccn3)CC2)CC1=O`: -33%.
The value for `CC(C)Cc1cc(C(=O)NCC2CCCN(Cc3ccco3)C2)on1` (configuration not stated) was -63.8%; that for `O=C(CCOc1cccc(F)c1)N1CCCC(n2cccn2)C1` (configuration not stated) was -18%; that for `Cc1cc(NC(=O)CN2CCCC2c2c(C)nn(C)c2C)on1` (configuration not stated) was 5.03%.
Next, `O=C(COCc1ccccc1)N1CCCC1c1noc(C2CC2)n1` (configuration not stated): 7.27%.
On to `CCC[C@H]1CN(Cc2ccc(N(C)C)nc2)C[C@@H]1NC(=O)CSC`, for which the INHIBITION was found to be 33.1%.
The value for `Cc1nn(C)c2cn(C(C)C(=O)NCc3ccncc3)nc12` (configuration not stated) was 32.5%.
The value for `CCc1nc(CNc2ccc(F)cc2I)no1` was -58.5%.
The value for `CCC(CC)C(=O)NCc1c(C)nn(C)c1N1CCCN(C)CC1` was 24.6%; that for `COc1cc(NC(=O)CCn2nc(-c3cccs3)oc2=O)cc(OC)c1` was -7.81%; that for `Cc1cc(C(=O)NCc2cccnc2N2CCCC(O)C2)c(C)o1` (configuration not stated) was 55%.
Take `Cc1ccc(CC(=O)N2CCN(CC(O)c3ccccc3)CC2)cn1` (configuration not stated): the INHIBITION stood at 42.7%.
On to `O=C(NCc1ccco1)[C@H]1C[C@@H]2CCN(c3ncccn3)C[C@H]2O1`, for which the INHIBITION is 9.51%.
Next, `Cc1nnsc1CN1C[C@@H]2CC[C@H]1CN(Cc1ccc(F)cc1)C2`: 29.1%; `Cc1nc(N)ncc1C(=O)N1CCCC(CCc2ccccc2F)C1` (configuration not stated): 43.9%; `Cc1nc(C)c(C(C)NCc2c(C)nn(CC(C)C)c2N(C)C)s1` (configuration not stated): 50%.
For the molecule `COCc1nc(C2CC2)nn1-c1ccccc1Cl`, the INHIBITION is given as 37.2%.
The value for `COc1cccc(N2CCC(CNc3cc(C)nc4ncnn34)C2)c1` (configuration not stated) was 65.5%.
The value for `O=C(c1scc2c1OCCO2)N1CCOC(CCc2ccccc2)C1` (configuration not stated) was 75%.
Next, `Cc1ccc(=O)n(CC2(O)CCN(Cc3cccs3)CC2)n1`: -20.2%; `Cc1nccn1[C@@H]1CC[C@@H](NC(=O)CCOc2ccccc2)[C@H]1O`: 21.7%; `CC(C)Cc1noc(CN2CCN(C(=O)c3ccccc3F)CC2)n1`: -19.4%.
On to `CC(C)=CCN1CCN(C(=O)c2cc(C)n[nH]2)[C@H]2CS(=O)(=O)C[C@H]21`, for which the INHIBITION was -6.67%.
Turning to `Cc1ccc(C(=O)NCC2CCN(Cc3ccccc3C#N)C2)cn1` (configuration not stated), the INHIBITION came out at 58.6%.
Next, `O=C(Cc1ccccc1Cl)N1CCN(CC(O)COCCO)CC1` (configuration not stated): 57.85%; `CC(C)Cn1ccc2c(NC(=O)c3n[nH]c4c3CCC4)cccc21`: 90.8%.
The value for `O=C(NCC(F)(F)F)c1ccc(-n2cccn2)nn1` was -27.8%; that for `O=C(NC1CCC1)[C@H]1C[C@@H]2[C@@H](C1)OCCN2CC1CC1` was 36.4%; that for `CC(Cn1cc(Br)cn1)C(=O)Nc1ccncc1` (configuration not stated) was -24.7%.
`O=C(NCC1Cn2nnc(-c3ccccc3)c2CO1)c1ccc[nH]1` (configuration not stated): the INHIBITION was found to be -29%.
The value for `CN1CC(=O)N(c2ccccc2)CC12CCN(C(=O)c1cnccn1)C2` (configuration not stated) was 29.3%.
On to `CC(=O)Cn1nc(-c2ccccc2F)ccc1=O`, for which the INHIBITION was determined as 64.2%.
The value for `CN(CCC(F)(F)F)C(=O)c1nc(S(C)(=O)=O)n2ccccc12` was 12.6%; that for `COc1ccc(Oc2ncccc2C(N)=O)cc1CN1CCCC1` was 51.2%.
Take `Clc1ccccc1Cc1noc(CN2CCCC(CN3CCCC3)C2)n1` (configuration not stated): the INHIBITION is listed as 42.8%.
The value for `COc1ccc(F)c(CN2CCCC3(CCN(S(C)(=O)=O)C3)C2)c1` (configuration not stated) was 47%; that for `CNS(=O)(=O)CC(=O)N(C1CC1)C1Cc2ccccc2C1` was 32%.
Next, `Cc1noc(C)c1CCc1nc(C2CCOC2)no1` (configuration not stated): -94.3%; `COc1ncc(C2(O)CCN(Cc3cc(F)cc(F)c3)CC2)c(OC)n1`: 39.7%.
Next, `CS(=O)(=O)N1CCC2(CC1)CN(CC1CCOC1)c1ccccc12` (configuration not stated): 39.4%; `CCN(C)C[C@H]1CC[C@@H](Cc2ccc3c(cnn3C)c2)O1`: 58.2%; `CC(C)N1CC(C(=O)NCc2ccnc(-n3cccn3)c2)CC1=O` (configuration not stated): -28%.
Consider `Cc1nc(CNC(=O)N2CCN(c3ccc(Cl)cn3)CC2)no1`, for which the INHIBITION is recorded as 49.1%.
The value for `COc1ccc(C(=O)c2cnc(C(C)C)n2C)cc1` was 33.9%; that for `NC(=O)c1ccc(CNC(=O)Nc2cn[nH]c2)cc1` was 72.9%.
The value for `NC(=O)C1CCN(CCc2ccc(NC(=O)C3CC3)cc2)CC1` was 45.05%; that for `COc1cc2nc(C)n(CC(=O)NCC(C)C)c(=O)c2cc1OC` was 21.5%.
With `CC(C)(C)n1cc(C2=CCN(CCc3ccccc3)CC2)cn1`, the INHIBITION came out at 50.2%.
The value for `Cn1ccc2cc(C(=O)NC3CCS(=O)(=O)C3)ccc21` (configuration not stated) was -42.5%; that for `CCn1cc2c(n1)CN(CC1CC1)CC2COCC1CC1` (configuration not stated) was 19.3%.
Next, `COc1ccc(CNc2ncnc3c2NC(=O)CN3)cc1`: 45.8%; `COc1ccc(OC2CCN(Cc3ccn(C)c(=O)c3)CC2)cc1`: 45.7%.
The value for `Cc1nc(CCNCc2c(C)nn(C)c2N2CCOCC2)cs1` was -1%.
`CS(=O)(=O)N1CCOCC2(CN(Cc3ccco3)CCO2)C1` (configuration not stated): the INHIBITION was 3.47%.
Next, `CCOCCCNC(=O)NCc1c(C)nn(C)c1C`: 52.5%; `Cc1nc(CO[C@H]2CN(C(=O)c3cccn3C)[C@@H]3COC[C@H]23)cs1`: 38.5%.
Next, `CSc1ncccc1C(=O)N1C[C@@H]2CC[C@H]1CN(c1cnccn1)C2`: 0.139%.
The value for `COCC(=O)N1CCCC(c2cc(C(F)F)n3ncnc3n2)C1` (configuration not stated) was 59.3%.
Turning to `CN(Cc1cnc(N)nc1)C(=O)C1CCN(C(=O)C2CCCC2)CC1`, the INHIBITION came to 44.3%.
The value for `O=C(NCCN1CCOC1=O)c1cc(-c2ccccc2)on1` was 30.2%; that for `O=c1ccc(-c2ccccc2F)nn1CN1CCCCCC1` was -22.9%; that for `Cc1ccc(C(=O)NCC2(O)CCOCC2)cc1Br` was -65.5%.
The value for `CN1CCCC1c1cccc(Cc2ccccc2F)n1` (configuration not stated) was 76.2%; that for `CCC(CO)NCc1ccc(-c2ccc(F)cc2)o1` (configuration not stated) was 14.4%.
Next, `CCNc1cc2c(nn1)CCN(C(=O)c1cc(C)no1)C2`: 40%; `Cc1ccc([C@@H]2CN(S(=O)(=O)c3ccccc3)C[C@H]2N(C)C)cc1`: 0.818%.
On to `c1cncc(CN2CCCC3(COCCN(c4cncnc4)C3)C2)c1` (configuration not stated), for which the INHIBITION came to 3.11%.
Take `Cc1cc(C(=O)N2CCN(c3nc4c(C(C)C)cccc4s3)CC2)on1`: the INHIBITION amounted to 92.1%.
Consider `CCS(=O)(=O)N1CCCCC1c1nc(C)no1` (configuration not stated), for which the INHIBITION is listed as 20.1%.
The value for `C=Cn1cc(CN2CCN(CC3(c4ccccc4)CC3)CC2)c(C)n1` was 26.57%.
For `O=C(Cc1ccc2c(c1)OCCO2)N1CCN(c2cnccn2)CC1`, the INHIBITION was -5.25%.
Next, `CN(C)C(=O)c1n[nH]c2c1CN(CC1CCCCC1)C2`: 25.6%; `Cn1ccnc1C1CCN(S(=O)(=O)c2ccc3[nH]c(=O)[nH]c3c2)CC1`: 62.9%.
Next, `COCCC(=O)N1CCC(c2nc(O)cc(-c3ccncc3)n2)C1` (configuration not stated): -0.902%; `Cc1cc2n(n1)CC(CNCc1cnn(-c3ccccc3)c1)CN2` (configuration not stated): 15.5%.
On to `Cn1cccc1C(=O)N1CCn2cc(CNC(=O)CC3CC3)nc2C1`, for which the INHIBITION is reported as 9.67%.
Consider `CCCc1nnc(N2CCC(N3CCCCCC3)CC2)o1`, for which the INHIBITION is on record as 23.3%.
The value for `CCc1cccc(N2CCC(NC(=O)CCNC(N)=O)CC2)c1` was 5.03%.
The value for `CN(C)C(=O)[C@H]1CCS(=O)(=O)[C@@H]2CN(c3ncc(F)cn3)C[C@H]12` was 54.8%.
The value for `Cc1noc(C2CCN(C(=O)CCCNc3ncccn3)CC2)n1` was 18.4%; that for `CCOCCCNc1ncc(-c2cccc(F)c2)c(-c2nccn2C)n1` was 8.12%; that for `COc1ncccc1CN1Cc2nnn(C)c2C(COCC2CC2)C1` (configuration not stated) was 28.4%.
Take `COCCn1cc2c(n1)C(CNCc1cccc(OC)c1)OCC2` (configuration not stated): the INHIBITION is 17.4%.
As for `CCNc1ncc(CN(CCN(C)C)Cc2ccc(C)s2)cn1`, the INHIBITION is on record as 35%.
The value for `CCNC(=O)CN1CCN(c2cc(C)nc(-c3ccncc3)n2)CC1` was 48.1%.
Next, `CCS(=O)(=O)N1CCN(C(=O)NC(C)C)CC2(CNC(=O)C2)C1` (configuration not stated): 3.25%; `CCc1ccc2nc(C)cc(C(=O)N[C@@H]3C[C@@H](CO)N(C)C3)c2c1`: 22.1%.
Next, `CCc1c(C)sc2nc3n(CCN(C)C)nc(SC)n3c(=O)c12`: 30.5%; `Cc1ccc(CN2CCCn3cnc(COCC4CC4)c3C2)o1`: -49.1%.
In the case of `C[C@H](NC(=O)N1CCC(Cc2ccccc2)CC1)C(=O)O`, the INHIBITION is reported as 27.5%.
The value for `Cc1cnn(CC(C)NCc2nc(-c3cccnc3)no2)c1` (configuration not stated) was 15.1%; that for `OC1CCN(CCCn2ccnc2-c2c[nH]cn2)CC1` was -0.273%.
Next, `CCC(C)NC(=O)CS(=O)(=O)Cc1cc(Cl)c2c(c1)OCCCO2` (configuration not stated): -58.7%.
The value for `CCc1ccc(C(O)CN2CCN(c3cccc(OC)c3)CC2)cc1` (configuration not stated) was 54%; that for `O=C1CC[C@H]2CN(Cc3ccc(Cl)s3)CC[C@H]2N1CCc1c[nH]cn1` was 78.5%; that for `Cc1n[nH]c(C)c1NC(=O)CCc1cccc(C2CCCN(C)C2)n1` (configuration not stated) was 29.3%.
Consider `N#Cc1ccc(CN(CC(N)=O)C2CCCC2)cc1`, for which the INHIBITION was found to be 90.2%.
Next, `CC(C)Oc1ccc2c(NC(=O)CNC(N)=O)nn(CC(F)(F)F)c2c1`: 29.7%; `c1cc2c(cc1CN1CCC(Cc3noc(C4CC4)n3)CC1)OCCO2`: -5.26%; `Cc1ccoc1C(=O)N(CCN(C)C)Cc1ccccn1`: -31.4%.
The value for `Cc1cnn(CC2CCCN2CC(=O)Nc2cc(C(C)C)no2)c1` (configuration not stated) was -35.7%; that for `CSc1ncc(C(=O)N2C[C@@H]3CC[C@H]2CN(Cc2ccccc2)C3)cn1` was -9.76%; that for `Cc1nn(CCO)c(C)c1CNC1CCCCc2ccccc21` (configuration not stated) was 17.8%.
The value for `CC(=O)N(C)c1nc(CN2CCCC2c2cnn(C)c2)cs1` (configuration not stated) was 50.3%; that for `O=C(NC1CC1)c1cc(Cl)ccc1-n1cnnn1` was -3.59%; that for `Cc1ccc(N2CCCN(C(=O)CCc3nccs3)CC2)nn1` was 3.73%.
For the molecule `c1ccc(Cc2nc(CNC3CCC4(CCNCC4)CC3)no2)cc1`, the INHIBITION is on record as 53.7%.
Next, `O=C(O)c1cc(S(=O)(=O)Nc2cnn(C3CCOCC3)c2)ccc1F`: 29.3%.
